# Pf apPOL inh = Pf-apPOL inhibitors, biochemical, fluorescence; Plasmodium falciparum apicoplast DNA polymerase (apPOL); AID 1794808, 2022; hit rate 0.25% among 210,000; inhibition, % at 10 µM; Recombinant Pf-apPOL, molecular beacon fluorescence, 1.5 h
# mHTT CaM bind = mutant huntingtin-calmodulin interaction inhibitors – biochemical, AlphaScreen, primary screen; P42858; AlphaScreen His-mHTT/GST-CaM binding, luminescence; inhibition, % at 15 µM; hit rate 3.6% among 190,000
# Target sequence (P42858 whole entry, looked up, change not shown): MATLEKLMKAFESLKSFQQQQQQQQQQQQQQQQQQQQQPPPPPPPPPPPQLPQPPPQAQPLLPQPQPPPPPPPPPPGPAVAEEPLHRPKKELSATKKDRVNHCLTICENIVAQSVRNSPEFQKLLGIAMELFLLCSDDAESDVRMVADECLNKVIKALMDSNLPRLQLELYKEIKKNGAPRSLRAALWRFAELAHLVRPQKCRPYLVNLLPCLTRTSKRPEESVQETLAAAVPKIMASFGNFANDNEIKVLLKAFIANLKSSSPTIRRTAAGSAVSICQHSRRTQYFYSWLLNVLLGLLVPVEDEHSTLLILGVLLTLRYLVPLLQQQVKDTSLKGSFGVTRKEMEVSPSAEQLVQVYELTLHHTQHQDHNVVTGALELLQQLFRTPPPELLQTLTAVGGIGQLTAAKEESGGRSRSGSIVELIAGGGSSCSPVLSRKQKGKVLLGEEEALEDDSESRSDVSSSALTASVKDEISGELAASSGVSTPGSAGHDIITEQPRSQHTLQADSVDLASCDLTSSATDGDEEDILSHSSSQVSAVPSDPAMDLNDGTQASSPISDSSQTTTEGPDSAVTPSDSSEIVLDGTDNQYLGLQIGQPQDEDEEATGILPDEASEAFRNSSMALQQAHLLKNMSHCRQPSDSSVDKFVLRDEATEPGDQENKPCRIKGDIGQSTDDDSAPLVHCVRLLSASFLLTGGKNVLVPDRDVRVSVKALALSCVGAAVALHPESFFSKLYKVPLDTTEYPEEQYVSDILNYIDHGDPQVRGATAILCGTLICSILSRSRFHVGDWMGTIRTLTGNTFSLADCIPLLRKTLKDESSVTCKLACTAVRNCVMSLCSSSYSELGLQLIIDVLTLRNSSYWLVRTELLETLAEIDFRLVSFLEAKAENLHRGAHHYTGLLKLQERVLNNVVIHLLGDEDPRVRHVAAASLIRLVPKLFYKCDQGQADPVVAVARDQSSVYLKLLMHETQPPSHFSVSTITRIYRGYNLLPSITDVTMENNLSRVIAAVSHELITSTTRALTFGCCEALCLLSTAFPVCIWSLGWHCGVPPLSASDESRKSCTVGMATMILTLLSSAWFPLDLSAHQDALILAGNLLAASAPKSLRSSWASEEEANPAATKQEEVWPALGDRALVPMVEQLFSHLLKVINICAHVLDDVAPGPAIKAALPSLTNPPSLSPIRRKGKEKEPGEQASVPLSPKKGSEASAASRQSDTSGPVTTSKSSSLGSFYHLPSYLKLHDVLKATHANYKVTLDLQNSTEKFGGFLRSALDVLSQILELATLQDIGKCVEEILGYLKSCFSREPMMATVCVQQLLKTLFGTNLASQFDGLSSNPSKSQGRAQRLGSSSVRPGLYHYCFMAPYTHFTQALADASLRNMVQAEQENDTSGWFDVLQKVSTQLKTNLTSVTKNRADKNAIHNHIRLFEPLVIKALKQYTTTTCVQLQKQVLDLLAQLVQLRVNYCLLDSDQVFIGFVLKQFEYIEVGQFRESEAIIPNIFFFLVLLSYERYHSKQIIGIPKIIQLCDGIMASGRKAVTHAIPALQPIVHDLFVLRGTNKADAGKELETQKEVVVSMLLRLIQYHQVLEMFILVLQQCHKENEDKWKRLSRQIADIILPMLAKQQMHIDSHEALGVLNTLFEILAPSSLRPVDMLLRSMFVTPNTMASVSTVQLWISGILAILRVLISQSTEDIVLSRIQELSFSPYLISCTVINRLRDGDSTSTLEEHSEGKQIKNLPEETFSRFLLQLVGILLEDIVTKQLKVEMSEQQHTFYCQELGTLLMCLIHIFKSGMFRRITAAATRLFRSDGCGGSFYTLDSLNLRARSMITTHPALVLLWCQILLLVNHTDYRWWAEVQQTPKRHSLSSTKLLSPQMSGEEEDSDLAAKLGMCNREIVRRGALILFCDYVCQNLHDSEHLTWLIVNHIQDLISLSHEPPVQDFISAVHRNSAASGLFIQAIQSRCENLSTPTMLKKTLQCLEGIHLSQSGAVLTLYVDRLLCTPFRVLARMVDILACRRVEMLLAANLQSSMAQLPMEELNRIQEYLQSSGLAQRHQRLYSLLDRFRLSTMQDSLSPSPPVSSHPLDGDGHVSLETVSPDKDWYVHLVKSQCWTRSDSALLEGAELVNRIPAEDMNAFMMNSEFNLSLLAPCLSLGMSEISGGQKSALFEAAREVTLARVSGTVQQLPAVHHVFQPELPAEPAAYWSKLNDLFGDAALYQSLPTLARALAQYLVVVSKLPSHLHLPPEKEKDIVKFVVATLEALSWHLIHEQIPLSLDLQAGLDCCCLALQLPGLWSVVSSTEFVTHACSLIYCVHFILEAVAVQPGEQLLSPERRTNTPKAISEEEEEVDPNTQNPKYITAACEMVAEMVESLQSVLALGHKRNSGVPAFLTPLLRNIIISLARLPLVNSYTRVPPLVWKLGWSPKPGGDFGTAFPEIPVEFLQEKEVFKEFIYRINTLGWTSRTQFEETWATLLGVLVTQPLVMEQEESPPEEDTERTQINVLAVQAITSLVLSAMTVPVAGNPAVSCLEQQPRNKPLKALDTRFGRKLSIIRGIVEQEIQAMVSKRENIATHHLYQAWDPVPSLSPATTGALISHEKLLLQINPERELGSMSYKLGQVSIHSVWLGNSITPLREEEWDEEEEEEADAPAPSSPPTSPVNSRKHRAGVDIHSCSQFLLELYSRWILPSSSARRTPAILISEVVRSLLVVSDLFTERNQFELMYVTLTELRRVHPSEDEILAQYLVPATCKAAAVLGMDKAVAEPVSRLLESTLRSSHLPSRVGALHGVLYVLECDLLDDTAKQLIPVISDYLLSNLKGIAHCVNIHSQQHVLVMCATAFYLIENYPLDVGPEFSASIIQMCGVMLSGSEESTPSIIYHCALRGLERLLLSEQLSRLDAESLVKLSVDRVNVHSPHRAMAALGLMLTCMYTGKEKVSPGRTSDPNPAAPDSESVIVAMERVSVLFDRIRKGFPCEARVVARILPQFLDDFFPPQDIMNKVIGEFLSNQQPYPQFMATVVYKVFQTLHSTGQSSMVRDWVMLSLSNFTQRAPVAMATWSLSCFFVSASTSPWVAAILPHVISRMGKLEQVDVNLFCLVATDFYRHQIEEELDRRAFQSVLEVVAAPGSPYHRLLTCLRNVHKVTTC
# A number is an active result; . = inactive; / = no result shown. A selection: hits, their analogues and other compounds. The true share with any hit is near 3.5%. Rule as the data show it: active = inhibition above about 50%; inactive = the rest.
SMILES,Pf apPOL inh,mHTT CaM bind
COCCn1c(SCc2c(F)cccc2Cl)nc2c(c1=O)SCC2,.,.
CCC(=O)N1CCCC(c2nc(CC)cs2)C1 (centres undefined),.,.
Cc1cc(C)c(C)c(S(=O)(=O)N2CCN(C)CC2)c1C,.,.
CCCCCc1cc(=O)oc2c(C(CCN3CCCC3)c3ccc4c(c3)OCO4)c(OC)cc(OC)c12 (centres undefined),.,100
CCN(CC)S(=O)(=O)c1ccc(OC)c(NC(=O)c2c(Cl)cccc2Cl)c1,.,.
Cc1ccnc(NC(c2ccncc2)c2ccc3ccc(C)nc3c2O)c1 (centres undefined),.,90
Cc1ccc(NC(=O)Cc2nc(-c3ccccc3)n[nH]2)cc1C,.,.
CC1CCN(S(=O)(=O)N2CCCC(C(=O)NCCc3ccc(Cl)cc3)C2)CC1 (centres undefined),.,.
O=C(Cn1[nH]c2c(cnc3ccc(F)cc32)c1=O)Nc1ccc(F)cc1,.,.
O=C1CC(c2ccccc2)CC2=C1C(c1ccc(Cl)c([N+](=O)[O-])c1)Nc1ccccc1N2 (centres undefined),.,84
CC=CC(=O)Oc1cc(C)[nH]c(=O)c1[N+](=O)[O-],.,.
Cc1nn(CCCC(=O)Nc2cc(Oc3ccc(F)cc3F)cc([N+](=O)[O-])c2)c(C)c1[N+](=O)[O-],.,80.0
COc1ccccc1N1CCN(CC(O)COC2CC3CCC2(C)C3(C)C)CC1 (centres undefined),.,.
Cc1cc(N)c(-n2cc3c(c2-c2ccccc2)c(=O)n(C)c(=O)n3C)cc1C,82,.
Cc1oc2ccn(Cc3cccc(F)c3)c(=O)c2c1C(=O)N1CCCCC1,.,.
CSc1nnc2c(n1)OC(c1ccccn1)Nc1ccc(Br)cc1-2 (centres undefined),.,.
O=C(O)CCCNc1cc(N2CCOCC2)c2noc3c2c1C(=O)c1ccccc1-3,.,52
O=C(CSc1cccc2cccnc12)NCc1ccccc1,.,.
COc1cc([N+](=O)[O-])c(OC)cc1SCC(=O)NNC(=S)Nc1cc(C(F)(F)F)ccc1Cl,.,/
OC(COc1ccc(C23CC4CC(CC(C4)C2)C3)cc1)CN1CCOCC1 (centres undefined),.,.
Nc1ncnc(Sc2nc3ccccc3[nH]2)c1[N+](=O)[O-],.,79
CC1=C(C(=O)Nc2ccc(F)cc2F)C(c2ccc(Cl)cc2)C2=C(CCCC2=O)N1 (centres undefined),.,.
CC(C)c1ccc(C2C3=C(CCCC3=O)NC3=C2C(=O)c2ccccc23)cc1 (centres undefined),.,75
CC(=O)c1cc(C#N)c(SCC(=O)c2ccc(Cl)cc2)nc1C,.,.
COc1ccc(Br)cc1C=Nc1c(-c2ccco2)nc2ccccn12,.,.
SMILES,Pf apPOL inh,mHTT CaM bind
Cc1ccsc1-c1ncnn1-c1sc2c(c1C#N)CCCC2,.,.
O=C(COc1ccccc1)NCCNc1ccc(Nc2ccccn2)nn1,.,87
Cc1nc(Nc2ccc(F)cn2)sc1C(=O)N1CCc2ccccc2C1,.,65
CC1CCN(c2nnc(C(=O)N3CCN(C)CC3)c3ccccc23)CC1,.,.
CCCC(=O)NC(c1ccc(OC)cc1)c1ccc2cccnc2c1O (centres undefined),.,100.0
CCc1ccc(NC(=O)Nc2cccn3ncnc23)cc1,.,.
CN(C)CCC(c1ccc(Cl)cc1)c1ccccn1 (centres undefined),.,/
Cc1ccc(S(=O)(=O)N2CCN(C)c3ccccc32)cc1,.,.
CCCCN1C(=O)C(C)(C(=O)NCc2ccc(F)c(Cl)c2)Oc2cccnc21 (centres undefined),.,.
CCOc1cccc2cc(C(=O)Nc3cccc(C)c3)c(=Nc3ccc(C(=O)O)cc3)oc12,.,.
O=C(Cn1[nH]c(-c2ccccc2)cc1=O)Nc1ccc(Cl)cc1,.,63
O=[N+]([O-])c1ccc(OCCOc2cccc3cccnc23)cc1,.,.
Cc1ccc(F)cc1S(=O)(=O)NCCC1CCN(C(=O)c2ccccc2)CC1,.,54
Cc1onc(-c2c(Cl)cccc2Cl)c1C(=O)On1c(-c2ccccc2)nc2ccccc2c1=O,.,/
COc1cccc(NC2=C(NCCO)C(=O)c3ccccc3C2=O)c1,.,.
N#CC1=C(N)Oc2cc(O)ccc2C1c1cccc([N+](=O)[O-])c1 (centres undefined),.,.
O=C(c1ccccc1)N1CCN(c2ccc([N+](=O)[O-])cc2Cl)CC1,.,.
COc1ccc(C=CC(=O)c2cc(F)ccc2O)c(OC)c1,.,.
O=C1S/C(=C\c2ccc3c(c2)OCO3)C(=O)N1CN1CCCCC1,.,.
COc1ccccc1[C@H]1C(c2ccccc2)=NN(c2ccccc2)[C@@H]1CO,.,.
Cc1ccc(NC(=O)N2CCC3(CC2)Nc2cc(F)ccc2-n2cccc23)cc1Cl,.,77.4
CC1CCc2c(cnc3c(C(=O)NCCCN4CCN(C5CCCCC5)CC4)cnn23)C1 (centres undefined),.,.
Cc1cc(C2CCCCC2)ccc1O,.,.
O=[N+]([O-])c1ccc(S(=O)(=O)CC(Cl)CS(=O)(=O)Cc2ccccc2)cc1 (centres undefined),.,100
Clc1ccccc1C=Nc1c(-c2ccco2)nc2ccccn12,.,79
SMILES,Pf apPOL inh,mHTT CaM bind
COc1ccc(C(=O)N2CC(C(=O)NC(C)C)C(c3ccccc3)C2)cc1 (centres undefined),.,.
O=C(c1ccccc1F)N1CCC(c2cnn(-c3cccc(F)c3)c2)CC1,.,.
CC(=O)c1cccc(NC(=O)Cc2c(C)nc(SCc3cccc(Cl)c3)[nH]c2=O)c1,.,51
COc1ccc(NCC(O)Cn2c(C)c(C)c3ccccc32)c(OC)c1 (centres undefined),.,74
COc1ccc(/C=C2\C=C(c3ccccc3)N(c3ccccc3O)C2=O)cc1,.,76
O=[N+]([O-])c1ccc(/C=C/CNc2cccc(F)c2)o1,.,59
Cc1cccc(NC(=O)NC2(C(F)(F)F)Oc3ccccc3O2)c1,.,.
O=C1CC(C(=O)N(C2CCCCC2)C2CCCCC2)C2(CCCCC2)O1 (centres undefined),.,.
CCOc1cccc(CN2CCCCCC2)c1O,.,.
COc1cc(CN2CCc3nc(Nc4ccccc4)ncc3C2)ccc1OC(C)C,.,57
CCC(CC)NC(=O)COc1ccc(OC)cc1,.,.
N#Cc1cc2c(N)c(C(=O)Nc3ccccc3Oc3ccccc3)sc2nc1N,.,81.0
COc1cc(-c2nc(NCc3ccc(F)cc3)c3ccccc3n2)cc(OC)c1OC,.,88
Cn1cc2c3c(cccc31)CN(C(=O)c1ccc(Br)cc1)CC2,.,54

# Screening results deposited in PubChem by University of Kansas High Throughput Screening Laboratory.
